This is a sample that favours compounds with a hit; in the whole collection about 6.9% have one here.
ASM inhibitor = human S-ASM enzyme inhibition | 0.006% of 340,000 active | placental ASM, HMU-PC fluorogenic substrate, 60 min | AID 504937 | Potency, µM (highest dose often 57.5 µM), without a hit: at the highest dose activity change, negative = inhibition, most hits filed as inhibitors; note: potency is the fitted concentration of half-maximal effect
Target sequence (P17405 47-631 limits assumed): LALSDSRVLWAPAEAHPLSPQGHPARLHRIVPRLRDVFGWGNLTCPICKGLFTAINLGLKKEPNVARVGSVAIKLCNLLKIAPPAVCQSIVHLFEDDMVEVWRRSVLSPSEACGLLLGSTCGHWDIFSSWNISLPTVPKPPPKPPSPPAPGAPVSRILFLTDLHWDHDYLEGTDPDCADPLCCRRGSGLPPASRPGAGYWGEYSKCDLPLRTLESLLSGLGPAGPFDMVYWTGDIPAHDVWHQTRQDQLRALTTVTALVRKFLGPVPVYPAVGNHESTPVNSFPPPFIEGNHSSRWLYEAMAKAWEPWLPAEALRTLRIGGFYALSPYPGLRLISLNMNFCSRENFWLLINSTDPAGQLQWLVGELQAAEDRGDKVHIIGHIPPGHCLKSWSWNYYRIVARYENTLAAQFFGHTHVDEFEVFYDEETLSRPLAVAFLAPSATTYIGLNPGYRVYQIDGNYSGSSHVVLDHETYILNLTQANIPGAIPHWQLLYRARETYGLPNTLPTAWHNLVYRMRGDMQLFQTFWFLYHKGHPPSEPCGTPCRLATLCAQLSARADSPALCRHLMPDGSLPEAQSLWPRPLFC
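HMU-PC0 cleavage (9 uM final) by human placental ASM, 60 min at 37 °C following 10 min compound exposure at RT; stopped at pH 10, fluorescence Ex 386/Em 447 nm.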
MCF10A rerep = DNA re-replication induction in MCF 10a cells. 2.9% of 350,000 active. MCF 10A DNA re-replication, Hoechst nuclear intensity, 48 h. Potency, µM (highest dose often 46.1 µM), without a hit: at the highest dose activity, positive = re-replication, actives largely listed as activators; note: potency is the fitted concentration of half-maximal effect; % of control where 0% means no effect; nearly all actives have a fitted effect of over 50% in size
SW480 rereplic = inducers of DNA re-replication in SW480 colon cancer cells; SW480 DNA re-replication, Hoechst DNA content imaging, 48 h; Potency, µM (top dose mostly 46.1 µM), without a hit: at the top dose re-replication activation, most hits filed as activators; 1.8% of 340,000 active; note: potency is the fitted concentration of half-maximal effect; % of control where 0% means no effect; nearly all actives have a fitted effect of over 55% in size
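Treated cells incubate 48 hr (37 C, 5% CO2), are stained 40 min with Hoechst, and nuclear fluorescence is enumerated; a rise in nuclei with high DNA signal marks re-replication.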
Giardia kill = kills Giardia lamblia | Giardia lamblia trophozoite viability | activity change, % at 7.66 µM, hits read low | 0.15% of 340,000 active; in the data active = activity change below about -80%; inconclusive = between about -30% and that limit;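 note: parasites exposed to compound for two days anaerobically before the ATP read; % is set by controls: 0 for no effect and ±100 for the full control effect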
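Giardia lamblia trophozoites (100 cells/well) were incubated with compounds for 48 h at 37 deg C under anaerobic conditions. Viability was read as ATP content by one-step luminescence after 15-30 min at room temperature.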
KB-3-1 tox = kills parental KB-3-1 adenocarcinoma cells | Potency, µM (doses to about 46.1 µM), hits mostly cytotoxic | 1.4% of 400,000 active | KB-3-1 viability, CellTiter-Glo ATP luminescence, 72 h; note: potency is the fitted concentration of half-maximal effect; % is set by controls: 0 for no effect and ±100 for the full control effect; nearly all actives have a fitted effect of over 60% in size
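KB-3-1 cells, DMEM (no phenol red) + 10% FBS; compound by pin transfer, 72 h, 37 °C. Readout: CellTiter-Glo luminescence after 10 min. Data normalized, curve-fitted.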
KB-V1 cytotox = kills drug-selected multidrug resistant KB-V1 cells; KB-V1 MDR cells viability, CellTiter-Glo, 72 h; Potency, µM (highest dose often 46.1 µM), usual class: cytotoxic; 3.4% of 400,000 active; note: potency is the fitted concentration of half-maximal effect; % is set by controls: 0 for no effect and ±100 for the full control effect; nearly all actives have a fitted effect of over 60% in size
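Drug-selected KB-V1 cells, grown in DMEM lacking phenol red with 10% FBS, receive compound titrations; after three days at 37 degrees C, surviving cell ATP is quantified by CellTiter-Glo luminescence and responses normalized and curve-fitted.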
An asterisk follows results filed as active; i = inactive; ? = inconclusive; . = no result shown; ! = a repeat was not active. Unless noted, calls come from the whole dose curve; as a rule, active = well fitted curve in the direction sought with a large enough effect; inconclusive = small, poorly fitted or top-dose-only effect, or another doubt; inactive = no such curve, though single readings can be large; an effect the other way counts as inactive or inconclusive.

SMILES	ASM inhibitor	MCF10A rerep	SW480 rereplic	Giardia kill	KB-3-1 tox	KB-V1 cytotox
Cc1cc(C)c(Cn2c3ccccc3c3cnn(CC(=O)N4CCCCC4)c(=O)c32)c(C)c1	.	.	.	.	?	i
CCCCSc1nnc2[nH]c(=O)cc(N)n12	0%	6%	-6%	8	i	8.2µM*
Cc1ccc(NC(=O)CSc2nc3ccccc3c3nc4ccccc4n23)cc1	-2%	1.5µM*	0.65µM*	19	0.92µM*	1.6µM*
CCCNC(=O)c1noc2c1CCc1ccccc1-2	2%	-2%	-5%	-17	i	i
CC(=O)c1cccc(NC(=O)c2sc3nc4n(c(=O)c3c2C)CCCC4)c1	1%	4%	9.2µM*	-2	i	i
CCOC(=O)c1cc2c(=O)n3ccccc3nc2n(CCCOC)c1=NC(=O)c1c(-c2c(F)cccc2Cl)noc1C	.	.	.	.	i	i
Cc1ccc(-c2c3c(nc4sc(C(N)=O)c(N)c24)CCCC3)o1	-8%	?	-447%	-4	i	i
CC(=O)c1cc(C#N)c(SCc2ccccc2C#N)nc1C	-6%	?	?	2	16µM*	10µM*
CC1C/C(=C/c2ccccn2)C(=O)/C(=C/c2ccccn2)C1 (centres undefined)	0%	2.3µM*	0.29µM*	-15	?	i
COCCN1Cc2cccc(C(=O)Nc3ccc(C(=O)OC)cc3)c2C1=O	.	.	.	.	i	i
CCOc1ccccc1NC(=O)c1nc(S(=O)(=O)Cc2cccc(C)c2)ncc1Cl	-11%	?	3.3µM*	27	5.2µM*!	?
C[C@]12CCC(=O)C=C1[C@@H]1C[C@H]1[C@H]1[C@@H]3[C@@H]4C[C@H]4[C@@]4(CCC(=O)O4)[C@@]3(C)CC[C@@H]12	.	-3%	-3%	.	.	.
CCOc1ccc(/C=C2/C(=O)N(c3ccc(OC)cc3)C(=S)N2CC(=O)OC)cc1OCC	-6%	23%	-30%	19	i	i
Cc1ccc(C(=O)NNc2cc(N3CCCC3)nc(N3CCCC3)n2)cc1	-8%	19%	10%	24	i	1.5µM*
CCN(CC)c1nc2ccccc2nc1C(=O)Nc1cc(OC)c(OC)c(OC)c1	.	.	.	.	i	i
COc1cc(OC)cc(-c2c(-c3cccs3)c3cc(-c4cnc(N)nc4)ccc3n2C)c1	6%	23µM*	?	7	?	?
O=Cc1ccc(I)cc1	.	.	.	.	i	i
COc1cc(C(=O)Nc2ccccc2NC(=O)c2cc(OC)c(OC)c(OC)c2)cc(OC)c1OC	-9%	7%	-18%	17	i	i
O=C1CN(C(=O)c2cccc(Br)c2)c2ccccc2N1	-1%	23µM*	?	17	5.8µM*	10µM*
Cc1nn(C(=O)c2ccccc2)c(C)c1S(=O)(=O)N1CCOCC1	.	.	.	.	i	i
Cc1cc(OCc2cc(C(=O)N(C)C3CCOC3)no2)cc(C)c1Cl (centres undefined)	-3%	2.3µM*	15%	-10	?	?
CN(c1ccccc1)S(=O)(=O)c1cccc(C(=O)NC2CCCCC2)c1	3%	?	-2%	11	i	15µM*
Cc1ccc(OCC(=O)OCc2cc(=O)n3c(C)csc3n2)cc1	.	.	.	.	i	i
CCn1c2ccccc2c2cc(NC(=O)c3cccc([N+](=O)[O-])c3)ccc21	9%	?	?	-8	i	i
COC(=O)c1ccc(COc2ccccc2/C=C(\C#N)C(=O)Nc2ccc(C)cc2C)cc1	-5%	?	15%	-11	i	?
SMILES	ASM inhibitor	MCF10A rerep	SW480 rereplic	Giardia kill	KB-3-1 tox	KB-V1 cytotox
O=C1CN(C(=O)CCCc2c[nH]c3ccccc23)c2ccccc2N1	13%	16µM*	0%	-6	i	i
COc1ccc(-n2c(CNc3ccc(C)cc3)nnc2SCc2ccccc2)cc1	-2%	?	-11%	21	i	?
C=C1C=C(C(F)F)n2ncc(C(=O)Nc3ccc(Br)cc3C(F)(F)F)c2N1	.	.	.	.	i	i
O=C(NCc1ccc(F)c(F)c1)C1Cc2c(-c3ccc4c(c3)OCO4)ccnc2O1 (centres undefined)	.	.	.	.	8.2µM*	4.1µM*
O=C(O)[C@@H]1C[C@H](C(=O)O)N1	.	.	.	-7	.	.
Cc1ccc(C(=O)CSc2nnc(COc3cccc4cccnc34)o2)cc1	-2%	-1%	-7%	-19	i	i
Cc1cccc(N(CC(=O)Nc2ccc(F)cc2)S(C)(=O)=O)c1	3%	-1%	6%	12	i	16µM*
CCOc1ccc(CCNC(=O)c2cccc(S(=O)(=O)N3CCCCC3)c2)cc1OCC	1%	?	7%	-12	?	6.5µM*
Cc1cc(C)c2[nH]c(=O)c(CN(Cc3nnnn3C3CCCC3)C3CCCCC3)cc2c1	0%	-1%	-5%	1	i	i
CC(=O)N1CCCc2ccc(NS(=O)(=O)c3ccccc3)cc21	7%	20%	6.5µM*	32	i	?
Nc1ccn(C2OC(COP(=O)(O)O)C(O)C2O)c(=O)n1 (centres undefined)	2%	?	0.65µM*	-5	?	?
CC(=O)Nc1ccc(NC(=O)CCCN2C(=O)c3ccccc3C2=O)cc1	1%	0%	1%	13	i	i
Cc1ccccc1N1CCN(c2ncnc3c2cnn3Cc2ccc(Cl)cc2)CC1	-4%	3%	17%	1	18µM*	?
O=C(NCCc1ccccc1)c1ccc(Cn2c(SCc3ccccc3)nc3cccnc32)cc1	.	.	.	.	i	i
Cc1ccc2nc(C3CCCCC3)c(Cc3ccsc3)n2c1	.	.	.	.	?	16µM*
CCOC(=O)c1sc2c(c1C)C(c1cccs1)C1=C(CCCC1=O)N2 (centres undefined)	i	9.2µM*	?	-11	?	i
Cc1ccc2c(c1)C(=O)N1[C@H]3c4cc(Cl)ccc4OC[C@@H]3[C@H](c3ccccc3)[C@]1(C)C(=O)N2	-23%	10µM*	?	12	?	i
O=C(NC(=S)Nc1ccc(F)cc1)c1ccc2c(c1)OCCO2	7%	0%	2%	-30	13µM*	i

Screens deposited in PubChem BioAssay by National Center for Advancing Translational Sciences (NCATS).
